# Shown are actives, neighbours in structure and some others; about 9.3% of the full set was active somewhere.
# FMDV inh: High Throughput Screening for Foot and Mouth Disease Virus Antivirals | Potency, µM (doses to about 57.9 µM), without a hit: top-dose activity change, negative = inhibition, hits mostly inhibitors | FMDV antiviral cell-based qHTS | actives 1.2% (n = 410,000); calls by dose curve; tested in HEK293T cells; further: read-out not given here; potency means the concentration at half of the fitted maximal effect; nearly all actives have a fitted effect of over 45% in size
# Vaccinia Venus: qHTS for Stage-Specific Inhibitors of Vaccinia Orthopoxvirus: Venus Reporter Primary qHTS | Vaccinia virus Venus reporter expression, fluorescence | Potency, µM (titrated, usually from 36.5 µM), for inactives: at the highest dose activity change, negative = inhibition, usual class: inhibitors | actives 0.46% (n = 330,000); calls by dose curve; tested in A549 cells; further: potency means the concentration at half of the fitted maximal effect; nearly all actives have a fitted effect of over 30% in size
# HCV inh: qHTS Assay for Inhibitors of Hepatitis C Virus (HCV) | Huh7.5.1 HCVcc-Cre infection, luciferase reporter, 44 h | Potency, µM (highest dose often 41.8 µM), for the others: at the highest dose activity change, negative = inhibition, actives largely listed as inhibitors | actives 3.4% (n = 340,000); further: potency means the concentration at half of the fitted maximal effect
#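 Seed cells (1,000/well) for 4 h; treat with compound and infect with HCVcc-Cre, moi about 0.5. Incubate 44 h, then detect luciferase activity.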
# VACV mCherry inh: qHTS for Stage-Specific Inhibitors of Vaccinia Orthopoxvirus: mCherry Reporter Primary qHTS; Vaccinia virus mCherry reporter infection, fluorescence; Potency, µM (series often up to 36.5 µM), without a hit: top-dose activity change, negative = inhibition, usual class: inhibitors; actives 0.63% (n = 310,000); calls by dose curve; tested in A549 cells; further: potency means the concentration at half of the fitted maximal effect; nearly all actives have a fitted effect of over 35% in size
# Sm TGR block: qHTS Assay for the Inhibitors of Schistosoma Mansoni Peroxiredoxins. Schistosoma mansoni thioredoxin glutathione reductase (TGR), Q962Y6. purified TGR, DTNB reduction, TNB absorbance 405 nm. Potency, µM (highest dose often 114 µM), without a hit: top-dose activity change, negative = inhibition, actives largely listed as inhibitors. actives 3% (n = 360,000). AID 485364, 2010; further: potency means the concentration at half of the fitted maximal effect; nearly all actives have a fitted effect of over 60% in size
#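 First, TGR (20 nM dispensed) and NADPH were mixed with compound. Second, a 15 min room-temperature incubation followed. Third, further NADPH and then DTNB were added to start the reaction. Finally, TNB absorbance was monitored kinetically.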
# HCMV inh: qHTS Assay for inhibitors of the human cytomegalovirus (HCMV) | HFF cells, HCMV-luciferase reporter, 72 h; active compounds read low | activity change, negative = inhibition, % at 57.5 µM | actives 4.5% (n = 410,000); in the data active means activity change below about -60%; inconclusive means no clear call, values can overlap the other calls; inactive means above about -39%
#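 After 16 h attachment at 37C, HFF cells received test compound and HCMV-luciferase (1 PFU/cell); reporter luminescence read 72 h later, data normalized against buffer-only and known inhibitor Salinomycin.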
# Starred values were filed as active, the others as inactive; i = inactive; u = inconclusive; x = no result given; + = active, no number. Unless noted, the call rests on the fitted dose curve; in most records, active means well fitted curve in the direction sought with a large enough effect; inconclusive means small, poorly fitted or top-dose-only effect, or another doubt; inactive means no such curve, though single readings can be large; an effect the other way counts as inactive or inconclusive. On the % scale 0 is the no-effect control and ±100 the full control effect.
SMILES,FMDV inh,Vaccinia Venus,HCV inh,VACV mCherry inh,Sm TGR block,HCMV inh
Cc1ccc(NC(=O)CCl)c(C)c1,u,u,u,u,25.1µM*,-24.3
CC(C(=O)N1CCCC1)N(C)CC(=O)Nc1cccc(F)c1 (configuration not stated),-6.9%,x,7.4%,x,8.91µM*,u
Nc1cc(=O)[nH]c(SCC(=O)N2CCC(Cc3ccccc3)CC2)n1,-20.6%,x,14.1µM*,x,0.4%,-0.2
COc1ccc(CNC(=O)c2cn(-c3cccc(OC)c3)c(=O)c3ccccc23)cc1,-16.0%,-8.5%,x,-8.9%,-1.1%,-37.5
CCC(Sc1nc2ncnc(N)c2[nH]1)C(=O)O (configuration not stated),5.2%,3.3%,-12.7%,1.1%,0.2%,-24.8
Cc1cccc(OCC(=O)NNC(=O)CCCCC(=O)NNC(=O)COc2cccc(C)c2)c1,22.3%,x,-11.9%,x,-2.8%,-8.6
CCCCC(Sc1nc(N)c(NC(=O)c2ccc(OCC)cc2)c(=O)[nH]1)C(=O)O (configuration not stated),-11.1%,3.9%,4.6%,i,-0.5%,u
C=CCn1c(O)c(/C=C2\C=NN=C2c2ccccc2)sc1=S,-18.5%,-29.7%,u,-3.5%,6.5%,-29.0
CCCCN(C)CC(O)Cn1cc(/C=C/C(=O)c2ccc(C)cc2)c2ccccc21 (configuration not stated),u,u,12.6µM*,u,3.5%,-97.7*
CCOC(=O)C(=Cc1ccc(-n2cncn2)cc1)C(=O)OCC,28.2µM*,u,-25.3%,u,15.8µM*,-100.1*
COc1ccc(C(=O)NCc2nc(C)c(C)s2)cc1OC1CCN(C(C)C)CC1,-5.9%,-15.6%,-23.1%,-1.8%,-11.4%,u
C=CCn1c(CNC(=O)c2ccco2)nnc1SCC(=O)c1ccc(F)cc1,10.5%,-6.1%,9.8%,-11.6%,-2.7%,-9.6
CCOCc1cc(=O)[nH]c(SC)n1,-1.9%,-9.0%,12.2%,i,9.0%,-60.1*
Cc1ccc(-n2c(=O)c3c(c4cc(C)ccc4n3C)n(CC(=O)Nc3c(C)cccc3C)c2=O)cc1,0.8%,-7.9%,x,-11.2%,-5.4%,20.5
CCn1c(CCNC(=O)c2ccc(OC)cc2)nnc1SCc1ccc(Cl)c(Cl)c1,u,u,u,u,-18.9%,-60.3*
Cc1cc(SCc2ccc(C(F)(F)F)cc2)nc(=O)[nH]1,8.8%,x,6.2%,x,1.3%,+
CCCCC[n+]1ccn(C2=C([O-])c3ccccc3C(=O)/C2=N\S(=O)(=O)c2ccccc2)c1,u,u,u,u,-26.2%,-77.1*
CCOC(=O)c1c(NC(=O)C(C)OC(=O)c2ccc(NC(=O)CC#N)cc2)sc2c1CCCC2 (configuration not stated),-26.3%,-19.4%,u,-25.8%,-3.6%,7.1
Cc1ccc(C(=O)COC(=O)CN2C(=O)C3CC=CCC3C2=O)cc1[N+](=O)[O-] (configuration not stated),-15.5%,3.5%,-1.9%,i,x,-12.2
Cc1ccc(C2=CC(c3ccccc3)n3ncnc3N2)cc1 (configuration not stated),-20.0%,-18.8%,-10.1%,-13.5%,x,-7.6
O=C(Nc1ccc2nc(-c3ccc4nc[nH]c4c3)[nH]c2c1)c1cccs1,3.7%,x,-25.6%,x,-34.7%,-21.4
COc1ccc(CC(=O)Nc2ccc3nc(Nc4ccc(OC)cc4)cc(C)c3c2)cc1,-28.9%,-18.0%,x,-24.6%,-1.9%,-86.3*
COc1ccc(OC)c2sc(NNC(=O)COc3ccccc3)nc12,-16.0%,x,-17.6%,x,-6.5%,-20.1
O=C(Nc1cccnc1)Nc1ccc(Br)cc1Cl,3.6%,x,11.2µM*,x,-0.1%,3.5
Cc1c(C#N)c(N)nc(Cl)c1C#N,u,-16.6%,-23.9%,-23.7%,35.5µM*,-11.2
COc1ccc(C2=CSC3=C(C(=O)c4cccc(S(=O)(=O)N(C)C)c4)CCN23)cc1,-3.2%,x,-20.3%,x,1µM*,19.8
O=C(COC(=O)c1ccccc1Nc1ccc(SC(F)F)cc1)NC1CC1,3.4%,-3.7%,-28.8%,-6.5%,-1.3%,-71.0*
c1ccc(Nc2nc(-c3ccccc3)nc3ccccc23)cc1,-20.4%,x,14.1µM*,x,-23.8%,-21.7

# Screening data (PubChem BioAssay)
